Rows were chosen to be rich in hits. Some 17% of all compounds tested hit in one or more screens of this group.
HT1080 IDH1KD tx: qHTS for induction of synthetic lethality in tumor cells producing 2HG: qHTS for the HT-1080-IDH1KD cell line; HT-1080 IDH1 knockdown viability, ATP luminescence, 48 h; Potency, µM (top dose mostly 46.1 µM), without a hit: at the top dose activity, negative = toxicity, hits mostly cytotoxic; 360,000 tested, 2% active; AID 686971, 2013;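 also: 0% = DMSO wells and -100% = cell-free medium wells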
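In this qHTS, HT-1080 cells depleted of IDH1 are exposed for 48 h at 37 °C to compound titrations. Toxicity is scored from CellTiter-Glo luminescence, with DMSO as full viability and medium alone as none.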
TGFb inhibitor: qHTS for Inhibitors of TGF-b; Potency, µM (series often up to 46.1 µM), without a hit: top-dose activity, negative = inhibition, most hits filed as inhibitors; 410,000 tested, 1.2% active; HepG2 CAGA-GFP TGF-b/SMAD3 reporter, GFP fluorescence, 18 h; TGF-beta stimulated, 500 pg/mL final; also: % is scaled to controls: 0 for no effect and ±100 for the full control effect; nearly all actives have a fitted effect of over 65% in size
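Cell-based qHTS in HEPG2 carrying a CAGA-GFP Smad reporter; compounds added before 500 pg/mL final TGF-beta, 18 h incubation at 37 degrees C, GFP fluorescence quantified per cell by imaging cytometry.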
TDP1 cell CPT: qHTS for Inhibitors of human tyrosyl-DNA phosphodiesterase 1 (TDP1): qHTS in cells in presence of CPT | chicken DT40 Tdp1-/-;hTDP1 cells + 20 nM CPT, ATP luminescence, 48 h | Potency, µM (series often up to 46.2 µM), for the others: at the top dose activity change, negative = growth inhibition, usual class: inhibitors | 420,000 tested, 12% active | AID 686979, 2013; also: % is scaled to controls: 0 for no effect and ±100 for the full control effect; nearly all actives have a fitted effect of over 55% in size
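Chicken DT40 Tdp1-/- cells stably complemented with human TDP1 were seeded at 400 cells/well in medium containing 20 nM camptothecin, exposed to pin-transferred compounds, and grown at 37 °C for at least 48 hr. Viability was read as ATP luminescence.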
TDP1 cell noCPT: qHTS for Inhibitors of human tyrosyl-DNA phosphodiesterase 1 (TDP1): qHTS in cells in absence of CPT. Potency, µM (highest dose often 46.2 µM), for inactives: at the top dose activity change, negative = growth inhibition, hits mostly inhibitors. DT40 Tdp1-/- hTDP1 cells, no CPT, ATP luminescence, 48 h. AID 686978, 2013. 420,000 tested, 15% active; also: % is scaled to controls: 0 for no effect and ±100 for the full control effect; nearly all actives have a fitted effect of over 55% in size
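Growth kinetics read by CellTiter-Glo luminescence after ≥48 hr at 37 °C. Cells: DT40 Tdp1-/- stably carrying human TDP1, 400 per well, compound exposure in the absence of CPT (DMSO vehicle).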
HepG2 tox: qHTS for Inhibitors of TGF-b: Cytotox Counterscreen | Potency, µM (top dose mostly 46.1 µM), inactives show at the highest dose activity change, negative = cytotoxicity, most hits filed as cytotoxic | HepG2 CAGA-GFP viability, ATP luminescence, 18 h | 410,000 tested, 0.76% active | AID 588856, 2011
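HepG2 CAGA-GFP cells (1000/well, DMEM with 1% FBS) received compound, then TGF-beta at 500 pg/mL final, and were incubated 18 hours at 37 degrees C. Viability was read by CellTiter-Glo luminescence. Media-only wells were set as complete cell-killing and DMSO as no toxicity.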
HT1080NT lethal: qHTS for induction of synthetic lethality in tumor cells producing 2HG: qHTS for the HT-1080-NT fibrosarcoma cell line | HT-1080-NT fibrosarcoma viability, CellTiter-Glo ATP luminescence, 48 h | Potency, µM (highest dose often 46.1 µM), for inactives: top-dose activity, negative = less viability, most hits filed as cytotoxic | 360,000 tested, 1.6% active;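 also: NT is the 2HG producing partner of a matched IDH1 knockdown line; 0% = DMSO-treated cells and -100% = media-only wells without cells; nearly all actives have a fitted effect of over 55% in size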
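Fibrosarcoma NT cells, 750 per well in 5% FBS RPMI, were exposed to compound for 48 hours. Viability: CellTiter-Glo luminescence.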
Starred values were filed as active, the others as inactive; ? = inconclusive; nt = not tested or not shown; ! = not active in a repeat; [ ] = remark or other dose. Calls follow the shape of the dose curve; as a rule, active = well fitted curve in the direction sought with a large enough effect; inconclusive = small, poorly fitted or top-dose-only effect, or another doubt; inactive = no such curve, though single readings can be large; an effect the other way counts as inactive or inconclusive. Potency is read from the fitted curve at half-maximal effect.

SMILES | HT1080 IDH1KD tx | TGFb inhibitor | TDP1 cell CPT | TDP1 cell noCPT | HepG2 tox | HT1080NT lethal
COCCCNC(=O)c1ccc(-n2nc(C(F)(F)F)cc2-c2cccs2)cc1 | -5% | -17% | -30% | -29% | -18% | 0%
CC(C)N(Cc1ccccc1)C(=O)C1CCCN(c2ncnc3c2nc2n3CCCCC2)C1 (centres undefined) | 7% | -29% | ? | 18µM* | -39% | -10%
Cc1nn(C(=O)c2ccc(Cl)cc2)c(C)c1Sc1ccc(Cl)cc1 | nt | -1% | ? | ? | -9% | nt
COC(=O)[C@]12CCCCC=C1N(Cc1ccc(Cl)cc1Cl)C(=O)[C@H](CC(=O)N1CCCCC1)C2 | ? | nt | ? | 18µM* | nt | ?
Cc1ccn2c(=O)cc(COc3ccc(NC(=O)COc4ccccc4)cc3)nc2c1 | nt | 13% | 8% | 4% | -11% | nt
CN1CC(=O)N2C(c3ccc(Cl)cc3)c3[nH]c4ccccc4c3C[C@H]2C1=O (some centres undefined) | ? | -16% | 15µM* | ? | -20% | -30%
CCCCCCCC(=O)NNC(=O)c1c(O)c2ccccc2n(CCC)c1=O | 8% | -5% | ? | 23µM* | -1% | 5%
Cc1cc(=O)oc2ccc(OC(C)C(=O)O)cc12 (centres undefined) | 28% | 0% | 11% | -19% | 1% | 21%
COc1ccc(C2=NN(CN3C(=O)C(=O)c4ccccc43)C(c3ccc(C)cc3)C2)cc1 (centres undefined) | 2% | 0% | 18µM* | ? | -19% | 5%
Cc1ccc(-c2nc3c(cnn3-c3ccccc3)c(=O)n2-c2cccc(Cl)c2)cc1 | nt | ? | 23µM* | 13µM* | 1% | nt
O=C1NC[C@@H](Cc2cccc3ccccc23)N(CCc2cc(C(F)(F)F)cc(C(F)(F)F)c2)C1=O | 7% | 13µM* | -5% | ? | -119% | 7%
CCc1nc2ccc(C(=O)Nc3cccc(OCC(=O)N(C)C)c3)cn2c1N(CCC(C)C)CCN(C)C | -19% | 15% | 0% | -14% | -37% | -15%
O=C(N1CCN(c2ccccc2F)CC1)C1(c2cccs2)CCOCC1 | 14% | 5% | ? | 18µM* | 3% | -18%
Cc1ccc2c(CN3CCN(C(=O)c4ccc(F)cc4)CC3)cc(=O)oc2c1 | nt | ? | 18µM* | -61% | -16% | nt
CC(C)c1c(C(=O)N(C)CC2CCCN(C)C2)cnn1-c1nccc(-c2cccs2)n1 (centres undefined) | nt | nt | ? | -18% | nt | nt
O=C(c1cc(Cl)nc2ccccc12)N(Cc1nnc(-c2ccc(Cl)cc2)o1)C1CC1 | -1% | ? | 12µM* | 16µM* | -10% | -8%
O=C(Cc1ccccc1)Nc1cccc(-c2cn3cccnc3n2)c1 | nt | -13% | ? | ? | -3% | nt
Cc1ccc(N=C2NC(=O)/C(=C/c3cccn3C)S2)cc1 | 10µM* | -3% | 6.5µM* | 4.6µM* | 6% | -29%
Cc1nc2cc(-c3ccccc3)sc2c(=O)n1N | 3.7µM* | -13% | 16µM* | ? | 7.1µM* | 3.7µM*
O=C(CN1CCC(C(=O)c2ccc(Cl)cc2)CC1)NC1CCCC1 | 0% | 5% | ? | 23µM* | 8% | -13%
N=c1c(C(=O)NCC2CCCO2)cc2c(=O)n3ccccc3nc2n1Cc1ccccc1 (centres undefined) | -11% | -2% | -12% | 1% | -5% | -1%
Cc1cccc(NC(=O)CNC(=O)Cc2ccc(S(=O)(=O)N3CCOCC3)s2)c1C | -2% | -2% | 1% | 0% | -5% | 0%
COc1cc(C2C(=O)N(C3CCCCC3)CC(=O)N2CCC2=CCCCC2)ccc1OC(C)C (centres undefined) | nt | 1% | -15% | -12% | -35% | nt
Cc1cc(OCC(=O)N2CCN(c3ccccn3)CC2)cc(C)c1Br | -21% | -7% | ? | 16µM* | 1% | 0%
COCCNc1cc(N2CCN(C3CCCCC3)CC2)c2noc3c2c1C(=O)c1ccccc1-3 | nt | -15% | 18µM* | 16µM* | -17% | nt
SMILES | HT1080 IDH1KD tx | TGFb inhibitor | TDP1 cell CPT | TDP1 cell noCPT | HepG2 tox | HT1080NT lethal
O=C1c2cccc3cccc(c23)C(=O)N1CC1CCN(S(=O)(=O)c2ccccc2)CC1 | -1% | -10% | 28% | 2% | -4% | 16%
CC(=O)c1cc(-c2ccccc2)n(CC(=O)NCCc2ccc(C)cc2)c1C | nt | 0% | 15µM* | 8.2µM* | 3% | nt
Cn1cc(S(=O)(=O)N2CCCC2)cc1C(=O)NCc1ccccc1Cl | 2% | 2% | 16µM* | -16% | -19% | -20%
CC1=CC(=C2C(=O)c3ccccc3C2=O)C=C(C)N1Cc1ccco1 | -14% | ? | -22% | 21µM* | -25% | -1%
COc1ccc(-c2nc(SCC(=O)N3CCN(c4ccc(F)cc4)CC3)n[nH]2)cc1 | nt | -14% | -13% | -8% | 1% | nt
Cc1cccc(C(=O)N2CCc3cc(CNS(=O)(=O)c4cccs4)ccc32)c1 | nt | ? | 23µM* | 21µM* | -41% | nt
COc1ccc(CCNC(=O)NCc2noc3ccccc23)c(OC)c1 | nt | 24% | ? | 21µM* | -6% | nt
COc1ccc(-c2cn3nc(N4CCC(C(=O)Nc5ccc(Cl)cc5C)CC4)sc3n2)cc1 | nt | -3% | ? | ? | 1% | nt
CC1CC(C)CN(S(=O)(=O)c2ccc(NC(=O)C3CSC4(C)CCC(=O)N34)cc2)C1 (centres undefined) | -11% | -8% | 23µM* | ? | -42% | -1%
CC(C)Oc1cccc(-c2cc(C(=O)NC(=S)N(C)c3ccccc3C(=O)O)c3ccccc3n2)c1 | -17% | 0% | -28% | -25% | -2% | -14%
Cc1c(Cl)cccc1NC(=O)C1CCCN(c2nnc(-n3c(C)ccc3C)s2)C1 (centres undefined) | nt | nt | ? | 16µM* | -20% | nt
NC(=O)c1nc(C(=O)N2CCN(c3ccccc3)CC2)c2ccccc2n1 | -1% | -16% | -25% | -19% | -10% | 1%
CCN(C(=O)CSc1nccc(=O)[nH]1)c1cccc2ccccc12 | -2% | 5% | -11% | -3% | -37% | -4%

Assay outcomes as filed in PubChem.
